Results taken from ChEMBL document CHEMBL3988442, “University of Dundee, Small-Polar-MMV Screening Library” (2021).
The campaign covered roughly 48,000 compounds. About 13,000 (27%) showed an effect of 50% or more. The list shows a part of the results.

Each compound was assayed on Wolbachia pipientis (assay: Anti-Wolbachia Cell-Based Screen). Conditions: 5 µM.
Assay type: functional
Set-up: scale not given: in the data most compounds retested in dose-response had high values

Row | SMILES | Percent Effect [%]
1 | CCC(C)Oc1cc(C(=O)Nc2nccs2)ccn1 (stereo not given) | -12.97
2 | Cc1cc2nc(CO[C@H]3CN(C)C[C@H]3F)[nH]c2cc1C | -14.61
3 | COCCC(=O)N1CCC2(CN(Cc3cccc(Cl)c3)C2)C1 | 20.7
4 | CC(C)c1nccn1C(C)C(=O)N1CCN(c2ccccc2Cl)CC1 (stereo not given) | -35.17
5 | O=C1CCN(C(=O)C2(c3ccc(Br)cc3)CC2)CCN1 | 3.303
6 | CCOCc1ccc(NC(=O)NC2CCCn3nc(CC)nc32)cc1 (stereo not given) | -7.286
7 | c1cnnc(N2CCCC(NCc3nc(-c4ccsc4)no3)C2)c1 (stereo not given) | -5.717
8 | CCOc1ccc(C#N)cc1NCc1cc(C)on1 | -2.452
9 | Cn1cc(CN2CC[C@@H]3[C@@H](CO[C@H]3CNC(=O)c3ccco3)C2)cn1.O=C(O)C(F)(F)F.O=C(O)C(F)(F)F | 86.49
10 | CC(C)NC(=O)c1ccc2c(c1)nc1n2CCN(C(C)C)C1 | -1.576
11 | COc1ccc(CN2CCO[C@H]3CN(C4CCC4)CC[C@H]3C2=O)cc1.O=C(O)C(F)(F)F | -4.57
12 | Cc1cccc(NS(=O)(=O)c2cc(C(=O)O)oc2C)c1Cl | -7.287
13 | Cn1ccnc1-c1ccc(NCC2COCCO2)nn1 (stereo not given) | -2.389
14 | CCC(C)C(=O)NCCCn1nc(C)cc1C (stereo not given) | 119.6
15 | COc1ccc(C(=O)N2CC(=O)N(C3CCC3)CC(O)C2)cc1OC (stereo not given) | 103.9
16 | CN(CC1CCN(CCO)CC1)CC(O)c1ccc(F)cc1 (stereo not given) | 8.04
17 | Cc1ccc(C(=O)N2CCC3(CC2)c2ccccc2[C@@H](N)[C@@H]3O)cc1F | -5.913
18 | CS(=O)(=O)N1CCC(NC(=O)COc2cccc(Cl)c2)CC1 | 141.5
19 | CCCN1CCN(C(=O)c2cnccn2)[C@H]2CS(=O)(=O)C[C@H]21 | -1.357
20 | Cc1cccc(NC2CCN(C(=O)Nc3cc(F)ccc3F)CC2)n1 | 100.1
21 | COCCN1CCC(Cc2cncc(-c3ccc(C(=O)O)cc3)n2)C1 (stereo not given) | -8.312
22 | COc1cc(NC2CCCN(c3ncccc3C#N)C2)cc(OC)c1 (stereo not given) | 118.7
23 | CNC(=O)COc1ccc(CNc2cncc(-n3cccn3)n2)cc1 | 94.6
24 | CC(C)(C)C(=O)N1CCC(c2nc(O)cc(-c3ccncc3)n2)CC1 | 112.4
25 | Cc1n[nH]cc1CNC(C)c1cccc(N2CCCC2=O)c1.Cl (stereo not given) | 3.207
26 | O=C(NCCOc1ncc(Cl)cc1Cl)c1ccncc1 | -15.07
27 | Cc1cc(C)c2nc(CN3CCC(N4CCOC4=O)CC3)cc(O)c2c1 | -3.092

Row | SMILES | Percent Effect [%]
28 | Cc1cc(C)c2cc(CNC(C)C)c3nn(C)c(=O)n3c2c1 | 117
29 | COc1ccccc1N1CCN(c2nc(N)nc3[nH]cnc23)CC1 | 106.2
30 | O=C(NCC1CC1)C1CCC2(CN(C(=O)c3ccno3)C2)O1 (stereo not given) | -9.78
31 | COCCC(=O)N1CCCC1c1nc(O)cc(-c2ccccn2)n1 (stereo not given) | 100.3
32 | CC(C)CCc1cc(C(=O)O)nc2[nH]c(=O)[nH]c(=O)c12 | 107.7
33 | CCO[C@@H]1CO[C@@]2(CCCN(C(=O)COc3ccccc3OC)C2)C1 | -3.938
34 | c1cnn(C2CN(Cc3nc(-c4ccsc4)no3)C2)c1 | -8.892
35 | Cc1ccc2nc(C(=O)N3C[C@@H](C(=O)O)[C@H](c4ccccc4)C3)cn2c1 | 107.2
36 | CC1CCN(S(=O)(=O)N2CCn3cccc3C2C)CC1 (stereo not given) | -8.051
37 | CC(C)c1cc2c(O)nc(CSCC(=O)NCc3ccccn3)nc2s1 | -13.17
38 | CCN(C(=O)C1CC1)C(c1cccnc1)c1ccc2c(c1)CCO2 (stereo not given) | -9.628
39 | CSc1ncc(C(=O)N2C[C@H]3CC[C@@H]2CN(S(=O)(=O)N(C)C)C3)cn1 | -20.31
40 | Cc1n[nH]c(C)c1C1CCCN1C(=O)CNC(=O)C(C)(C)C (stereo not given) | 1.097
41 | CCc1ccc(CN2C[C@@H]3OCCN(c4ccnc(N(C)C)n4)[C@@H]3C2)o1.O=C(O)C(F)(F)F | 11.89
42 | CN(C)C(=O)Cc1ccc(NC(=O)c2cn(C)nn2)cc1 | -4.709
43 | Cc1cnn(C2CN(Cc3noc(C4CC4)n3)C2)c1 | -0.9556
44 | COc1ccc(S(=O)(=O)NCC(N)c2ccccc2)c(C)c1.Cl (stereo not given) | -12.16
45 | Cc1cccnc1N1CCC(c2nccn2Cc2cscn2)CC1 | -9.317
46 | COc1ccccc1C(C)NC(=O)N1CCN(Cc2ccc(Br)s2)CC1 (stereo not given) | 3.107
47 | O=C1NCCN1C1CCN(c2ccnc(-c3ccccc3)n2)CC1 | 10.01
48 | COc1c(C)cnc(CN2CCC(N(C)C(=O)C(C)OC)CC2)c1C (stereo not given) | 99.72
49 | COc1ccc(OCC(=O)n2nc(C)c(C)c2C)cc1 | 7.668
50 | CC1CNC(=O)CCN1Cc1cc(O)c2cccc(F)c2n1 (stereo not given) | -25.66
51 | CC(C)CN(Cc1ccccn1)Cc1ccccc1C(=O)O | -7.566
52 | Cc1cc(-c2cnc(NC3CCCC3)nc2-c2ccoc2)on1 | 77.66
53 | Cn1ccc(C(=O)Nc2cc(F)ccc2OCC2CCCO2)cc1=O (stereo not given) | 108.3
54 | CS(=O)(=O)N1CC[C@]2(C[C@@H](Oc3ccccn3)CO2)C1.O=C(O)C(F)(F)F | -15.23

Row | SMILES | Percent Effect [%]
55 | CC1CCN(S(=O)(=O)N2CCc3sccc3C2)CC1 | 3.018
56 | O=C(c1cscn1)N1CC[C@@H]2[C@@H]1CCN2c1ccccn1 | -2.894
57 | O=C(c1cnc(C2CC2)s1)N1CCCC1Cn1cccn1 (stereo not given) | 124.9
58 | CCOc1ccnc(N2CCCN(c3nc(CC)ns3)CC2)n1 | 2.862
59 | COCCC1(C(=O)O)CCN(c2cc(C)c3ccccc3n2)CC1 | -3.456
60 | CCCS(=O)(=O)C(C)C(=O)Nc1ccc2oc(C3CC3)nc2c1 (stereo not given) | 3.211
61 | CN1CCC(CN(C)S(=O)(=O)CC2CCCCC2)CC1 | -3.898
62 | CC(=O)c1ccc(C(=O)NCC2Cc3ccccc3O2)s1 (stereo not given) | -26.22
63 | CC(C)Cc1cc(C(=O)N2CCC(C(=O)N3CCOCC3)CC2)on1 | -1.733
64 | COc1cccc(Cn2c(=O)n(C)c(=O)c3sccc32)c1 | -18.58
65 | Cc1ccc(CNC(C)(C)c2noc(C(C)(C)C)n2)o1 | 107.5
66 | Cc1cnn(CC2CN(Cc3nc4ccccc4s3)CCO2)c1 (stereo not given) | 112.2
67 | Cc1ncc(CO)c(CN2CCCC2c2nc3c(C)cccc3[nH]2)c1O (stereo not given) | 7.788
68 | CC1=Nc2c(c(=O)[nH]n2C(C)C)C(c2ccsc2)S1 (stereo not given) | 124.6
69 | Cc1cnn(CCCNC2Cc3ccccc3C2)c1 | 8.956
70 | NCc1cn(-c2ccccc2C(=O)NCc2ccccc2Cl)cn1 | 137.2
71 | CCc1cnc2c(c1Nc1ccc(C)c(F)c1)c(=O)n(C)c(=O)n2C | 84.08
72 | CN1CCC2(Cc3ccccc3CN(C(=O)CCN)C2)C1 (stereo not given) | 104.1
73 | CSCCC1c2nc[nH]c2CCN1Cc1cc(Cl)ccc1O (stereo not given) | -0.8881
74 | Fc1ccc(NCc2ccncc2)c(OC(F)F)c1 | -6.491
75 | CC(C)c1noc([C@@H]2Cc3[nH]cnc3CN2C(=O)Nc2ccccc2)n1 | 2.136
76 | O=c1[nH]nc2c(N3CCC(NC4CCOCC4)CC3)nccn12 | 113.4
77 | Cc1nn(C)cc1CN1C[C@@H]2CC[C@H](C1)N(Cc1c(C)noc1C)C2=O | -0.3171
78 | COc1ccc(C(=O)NS(C)(=O)=O)cc1-c1ccccc1 | -13.07
79 | CN(C)c1nccc(CNC(=O)NC(C)(C)C)n1 | -4.369
80 | COCC(=O)NCCSCCOc1cccc(Br)c1 | 5.807
81 | Cc1nc(C)c(C(=O)NCc2nc3cccc(C)c3n2C)o1 | 31.6

Row | SMILES | Percent Effect [%]
82 | CN(C)S(=O)(=O)N1CCCC(c2nccn2Cc2cccnc2)C1 (stereo not given) | -1.241
83 | CC(C)OC(=O)N1C[C@H]2CC[C@@H]1CN(C(=O)c1ccccc1)C2 | -6.398
84 | Cc1nc(C)n(CC2CN(CCc3ccccn3)CCO2)n1 (stereo not given) | -80.6
85 | Cc1ccc(CN2CCc3ncnc(C4CCOC4)c3CC2)s1.O=C(O)C(F)(F)F (stereo not given) | -17.37
86 | CCCN1CCCN(C(=O)Nc2ccc3c(c2)OCO3)CC1 | -18.65
87 | Cc1nc(C)n(CC2CN(CCCOc3ccccc3)CCO2)n1 (stereo not given) | 117
88 | CCC[C@@H]1CN(C(=O)c2cnc3ccccc3c2)C[C@H]1NS(C)(=O)=O | -44.49
89 | CSc1ccc(C(=O)N2CC(=O)N(CC3CC3)CC(O)C2)cc1 (stereo not given) | 119.8
90 | CC1CCc2nc(O)c(C(=O)NCc3cccc(F)c3)cc2C1 (stereo not given) | -1.382
91 | O=c1c2cnc(N3CCCC3)nc2ccn1-c1cccc(F)c1 | -1.705
92 | CCCc1nc(CN(CC)C(=O)c2ccc3[nH]cnc3c2)no1 | -17.17
93 | O=C(CC1CCCO1)Nc1cccc(N2CCN(CC3CC3)CC2)c1 (stereo not given) | -9.056
94 | N#Cc1ccccc1CN1CCC2(CC1)CC(c1ccccc1)C(=O)N2 (stereo not given) | 15.31
95 | Cc1cc(=O)n2nc(Oc3cccc(C(N)=O)c3)sc2n1 | 92.57
96 | CN(C)CCC1CCCCN1Cc1cnn(C)c1C1CC1 (stereo not given) | -0.7786
97 | Cc1ccc(NC2CCN(C(=O)c3ccncc3)CC2)nn1 | 119.5
98 | Cc1nc(C(=O)N2CCCC(c3ccc4sc(N)nc4n3)C2)co1 (stereo not given) | 130.6
99 | CCc1ccc2nc(C)cc(C(=O)NC3CCC(=O)N(C)C3)c2c1 (stereo not given) | -60.56
100 | Cc1nc(Cn2nc(C3CCNCC3)n(Cc3ccccc3)c2=O)no1 | -19.55
101 | Cc1cc(-c2ccc(=O)n(CCNC(=O)C3CC3)n2)c(C)o1 | 72.81
102 | CSCC[C@@H](CO)Nc1nc(-c2ccccn2)nc2c1c(C)nn2C | -12.31
103 | CC(OCC1CC1)C(=O)Nc1ccn(Cc2ccccc2)n1 (stereo not given) | -8.999
104 | Cc1ccc(CNC(=O)c2c[nH]nc2NC(=O)C2COCCO2)cc1 (stereo not given) | -26.91
105 | COCCCSc1ccc(NC(=O)Nc2cn[nH]c2)cc1 | 3.134
